{"source": "PubChem BioAssay (EPA / NIEHS)", "note": "Records with an inconclusive call do not appear. Active and inactive are the calls of the source. The calls were made as follows: active = hit-call score of the fitted dose curve at least 0.9, where 1 is the maximum; inconclusive = response in the unintended direction; inactive = score below 0.9."}
{"assay": "TOX21_p53_BLA_p2_viability: Viability Assessment in the Tox21 HCT-116 p53 Agonism Beta-lactamase Assay, Phase 2 (AID 2283591);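 also: compound exposure lasted 16 h at 37 °C; actives lower the ATP signal meaning cytotoxicity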", "summary_of_the_method": "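HCT116 p53-bla cells, 4000/well, dosed after 5 h plating (217-fold dilution of DMSO stocks) and incubated 16 h at 37C. Viability taken as cellular ATP by CellTiter-Glo luminescence after 30 min RT; signal loss marks cytotoxicity.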"}
{"compound": "O=C(OCC1(COC(=O)c2cccnc2)CCCC(COC(=O)c2cccnc2)(COC(=O)c2cccnc2)C1O)c1cccnc1", "outcome": "inactive"}
{"compound": "Oc1cc2c(cc1O)[C@H]1c3ccc(O)c(O)c3OC[C@@]1(O)C2", "outcome": "inactive"}
{"compound": "COC(=O)[C@H]1[C@H]2C[C@@H]3c4[nH]c5cc(OC)ccc5c4CCN3C[C@H]2C[C@H](OC)[C@@H]1OC", "outcome": "inactive"}
{"compound": "CCCCCCc1ccc(-c2ccc(C#N)cc2)cc1", "outcome": "inactive"}
{"compound": "CN(C)CCOC1=Cc2ccccc2Sc2ccc(Cl)cc21", "outcome": "inactive"}
{"compound": "CC(=O)CCCCn1c(=O)c2c(ncn2C)n(C)c1=O", "outcome": "inactive"}
{"compound": "O=[N+]([O-])c1ccc(F)cc1F", "outcome": "inactive"}
{"compound": "O=c1[nH]ncc2ccccc12", "outcome": "inactive"}
{"compound": "NC(Cc1ccc(Cl)cc1)C(=O)O", "note": "(stereo not given)", "outcome": "inactive"}
{"compound": "CC[N+]1(CC)CCC(=C(c2ccccc2)c2ccccc2)C1C", "note": "(stereo not given)", "outcome": "inactive"}
{"compound": "Cc1ccc(C(=O)O)cc1", "outcome": "inactive"}
{"compound": "COCCCOc1cc(C[C@@H](C[C@H](N)[C@@H](O)C[C@H](C(=O)NCC(C)(C)C(N)=O)C(C)C)C(C)C)ccc1OC", "outcome": "inactive"}
{"compound": "CC(O)[C@@H]1NC(=O)[C@H](CCCCN)NC(=O)[C@@H](Cc2c[nH]c3ccccc23)NC(=O)[C@H](Cc2ccccc2)NC(=O)[C@@H](NC(=O)[C@H](N)Cc2ccccc2)CSSC[C@@H](C(=O)N[C@H](CO)[C@@H](C)O)NC1=O", "note": "(stereo not given in full)", "outcome": "inactive"}
{"compound": "C[C@H]1O[C@@H](O[C@H]2CC[C@@]3(C)[C@H](CC[C@@H]4[C@@H]3C[C@@H](O)[C@]3(C)[C@@H](C5=CC(=O)OC5)CC[C@]43O)C2)C[C@H](O)[C@@H]1O[C@H]1C[C@H](O)[C@H](O[C@H]2C[C@H](O)[C@H](O[C@@H]3O[C@H](CO)[C@@H](O)[C@H](O)[C@H]3O)[C@@H](C)O2)[C@@H](C)O1", "AC50": "0.284 µM (active)"}
{"compound": "Cc1ccccc1CNc1ncnc2c1ncn2[C@@H]1O[C@H](CO)[C@@H](O)[C@H]1O", "outcome": "inactive"}
{"compound": "Cc1cc(-c2ccc(N=Nc3c(S(=O)(=O)O)cc4cc(S(=O)(=O)O)cc(N)c4c3O)c(C)c2)ccc1N=Nc1c(S(=O)(=O)O)cc2cc(S(=O)(=O)O)cc(N)c2c1O", "outcome": "inactive"}
{"compound": "N#Cc1ccc(C(=O)O)cc1", "outcome": "inactive"}
{"compound": "CC(C)CCOC(=O)c1ccc(N(C)C)cc1", "outcome": "inactive"}
{"compound": "NC(=O)CCCCC1CCSS1", "note": "(stereo not given)", "outcome": "inactive"}
{"compound": "CCN1CCOCC1", "outcome": "inactive"}
{"compound": "Cc1ccc(C2(O)CCN(CCCC(=O)c3ccc(F)cc3)CC2)cc1", "outcome": "inactive"}
{"compound": "NC12CC3CC(CC(C3)C1)C2", "outcome": "inactive"}
{"compound": "Cc1ccc(Cl)cc1N", "outcome": "inactive"}
{"compound": "Cn1c(N)c(N=O)c(=O)n(C)c1=O", "outcome": "inactive"}
{"compound": "CC(=O)SC[C@@H](Cc1ccccc1)C(=O)NCC(=O)OCc1ccccc1", "outcome": "inactive"}
{"compound": "CC(C(O)c1ccc(O)cc1)N1CCC(Cc2ccccc2)CC1", "note": "(stereo not given)", "outcome": "inactive"}
{"compound": "CN(C)c1cc(NC(=O)CNC(C)(C)C)c(O)c2c1C[C@H]1C[C@H]3[C@H](N(C)C)C(=O)C(C(N)=O)=C(O)[C@@]3(O)C(=O)C1=C2O", "outcome": "inactive"}
{"compound": "OCCN(CCO)CCN(CCO)CCO", "outcome": "inactive"}
{"compound": "CCC(=O)OCC(=O)[C@@]1(OC(=O)CC)[C@@H](C)C[C@H]2[C@@H]3CCC4=CC(=O)C=C[C@]4(C)[C@@]3(F)[C@@H](O)C[C@@]21C", "outcome": "inactive"}
{"compound": "COC(=O)c1ccccc1C(=O)c1ccc(OCCN2CCCCC2)cc1", "outcome": "inactive"}
{"compound": "O=C(O)/C=C/C(O)c1ccc(Cl)cc1", "note": "(stereo not given)", "outcome": "inactive"}
{"compound": "COC(C)(OC)OC", "outcome": "inactive"}
{"compound": "CCCCCCCCCCCCCCCC(=O)OC[C@@H](NC(=O)C(Cl)Cl)[C@H](O)c1ccc([N+](=O)[O-])cc1", "outcome": "inactive"}
{"compound": "CN(C)CCOC(c1ccccc1)c1ccccc1", "note": "(tested in a mixture with another compound)", "outcome": "inactive"}
{"compound": "N#C[C@@H]1C[C@@H]2C[C@@H]2N1C(=O)[C@@H](N)C12CC3CC(CC(O)(C3)C1)C2", "outcome": "inactive"}
{"compound": "Nc1c(CC(=O)O)cccc1C(=O)c1ccc(Br)cc1", "outcome": "inactive"}
{"compound": "CN(CCO)CC(O)Cn1cnc2c1c(=O)n(C)c(=O)n2C", "note": "(stereo not given) (tested in a mixture with another compound)", "outcome": "inactive"}
{"compound": "COc1ccc2[nH]c(S(=O)Cc3ncc(C)c(OC)c3C)nc2n1", "note": "(stereo not given)", "outcome": "inactive"}
{"compound": "COc1ccc(CCN(C)CCCC(C#N)(c2ccc(OC)c(OC)c2)C(C)C)cc1OC", "note": "(stereo not given)", "outcome": "inactive"}
{"compound": "Oc1cccc2cc3cccc(O)c3c(O)c12", "outcome": "inactive"}
